# Screens: PubChem BioAssay, National Center for Advancing Translational Sciences (NCATS)
# This is a sample that favours compounds with a hit; in the whole collection about 9% have one here.
# JMJD2A Tudor: JMJD2A Tudor domain (human) inhibition. O75164. actives 4.4% (n = 390,000). Potency, µM (top dose mostly 114 µM), inactives show at the highest dose activity change, negative = inhibition, actives largely listed as inhibitors. AlphaScreen JMJD2A-Tudor / H3K4me3 peptide binding; note: % is set by controls: 0 for no effect and ±100 for the full control effect; nearly all actives have a fitted effect of over 50% in size
# HP1b chromo inh: inhibitors of HP1-beta chromodomain binding to methylated histone tails | AlphaScreen HP1-beta / biotin-H3K9me3 peptide binding | actives 0.56% (n = 390,000) | P83916 | Potency, µM (doses to about 114 µM), for the others: at the top dose activity change, negative = inhibition, hits mostly inhibitors; note: nearly all actives have a fitted effect of over 70% in size
#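 HP1-beta protein (50 nM final) preincubated 30 min at room temperature with biotinylated H3(1-18)K9me3 peptide (50 nM) in PBS pH 7.4, 0.01% Tween-20, then compound added for 30 min. AlphaScreen streptavidin donor/nickel chelate acceptor beads (10 ug/mL final), 30 min dark, luminescence read.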
# 12-LOX inh: blocks human arachidonate 12S-lipoxygenase | P18054 | purified 12hLO, xylenol orange hydroperoxide absorbance | Potency, µM (titrated, usually from 108 µM), inactives show at the highest dose activity change, negative = inhibition, hits mostly inhibitors | actives 1.1% (n = 580,000) | AID 1671190; note: % is set by controls: 0 for no effect and ±100 for the full control effect
#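 Purified human 12hLO (150 nM final) in 25 mM Hepes, 0.01% Triton X-100, pH 7.0 was preincubated 15 min at room temperature with compound. Then 40 uM arachidonic acid was added, 30 min. Hydroperoxide was read by Fe-XO absorbance ratio 573/405 nm.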
# BAZ2B inh: blocks human BAZ2B. AID 504333. Q9UIF8. actives 4.4% (n = 360,000). Potency, µM (top dose mostly 114 µM), for the others: top-dose activity change, negative = inhibition, usual class: inhibitors. AlphaScreen BAZ2B-H3K14Ac peptide displacement; note: % is set by controls: 0 for no effect and ±100 for the full control effect; nearly all actives have a fitted effect of over 60% in size
# Target sequence (Q9UIF8 whole entry, looked up): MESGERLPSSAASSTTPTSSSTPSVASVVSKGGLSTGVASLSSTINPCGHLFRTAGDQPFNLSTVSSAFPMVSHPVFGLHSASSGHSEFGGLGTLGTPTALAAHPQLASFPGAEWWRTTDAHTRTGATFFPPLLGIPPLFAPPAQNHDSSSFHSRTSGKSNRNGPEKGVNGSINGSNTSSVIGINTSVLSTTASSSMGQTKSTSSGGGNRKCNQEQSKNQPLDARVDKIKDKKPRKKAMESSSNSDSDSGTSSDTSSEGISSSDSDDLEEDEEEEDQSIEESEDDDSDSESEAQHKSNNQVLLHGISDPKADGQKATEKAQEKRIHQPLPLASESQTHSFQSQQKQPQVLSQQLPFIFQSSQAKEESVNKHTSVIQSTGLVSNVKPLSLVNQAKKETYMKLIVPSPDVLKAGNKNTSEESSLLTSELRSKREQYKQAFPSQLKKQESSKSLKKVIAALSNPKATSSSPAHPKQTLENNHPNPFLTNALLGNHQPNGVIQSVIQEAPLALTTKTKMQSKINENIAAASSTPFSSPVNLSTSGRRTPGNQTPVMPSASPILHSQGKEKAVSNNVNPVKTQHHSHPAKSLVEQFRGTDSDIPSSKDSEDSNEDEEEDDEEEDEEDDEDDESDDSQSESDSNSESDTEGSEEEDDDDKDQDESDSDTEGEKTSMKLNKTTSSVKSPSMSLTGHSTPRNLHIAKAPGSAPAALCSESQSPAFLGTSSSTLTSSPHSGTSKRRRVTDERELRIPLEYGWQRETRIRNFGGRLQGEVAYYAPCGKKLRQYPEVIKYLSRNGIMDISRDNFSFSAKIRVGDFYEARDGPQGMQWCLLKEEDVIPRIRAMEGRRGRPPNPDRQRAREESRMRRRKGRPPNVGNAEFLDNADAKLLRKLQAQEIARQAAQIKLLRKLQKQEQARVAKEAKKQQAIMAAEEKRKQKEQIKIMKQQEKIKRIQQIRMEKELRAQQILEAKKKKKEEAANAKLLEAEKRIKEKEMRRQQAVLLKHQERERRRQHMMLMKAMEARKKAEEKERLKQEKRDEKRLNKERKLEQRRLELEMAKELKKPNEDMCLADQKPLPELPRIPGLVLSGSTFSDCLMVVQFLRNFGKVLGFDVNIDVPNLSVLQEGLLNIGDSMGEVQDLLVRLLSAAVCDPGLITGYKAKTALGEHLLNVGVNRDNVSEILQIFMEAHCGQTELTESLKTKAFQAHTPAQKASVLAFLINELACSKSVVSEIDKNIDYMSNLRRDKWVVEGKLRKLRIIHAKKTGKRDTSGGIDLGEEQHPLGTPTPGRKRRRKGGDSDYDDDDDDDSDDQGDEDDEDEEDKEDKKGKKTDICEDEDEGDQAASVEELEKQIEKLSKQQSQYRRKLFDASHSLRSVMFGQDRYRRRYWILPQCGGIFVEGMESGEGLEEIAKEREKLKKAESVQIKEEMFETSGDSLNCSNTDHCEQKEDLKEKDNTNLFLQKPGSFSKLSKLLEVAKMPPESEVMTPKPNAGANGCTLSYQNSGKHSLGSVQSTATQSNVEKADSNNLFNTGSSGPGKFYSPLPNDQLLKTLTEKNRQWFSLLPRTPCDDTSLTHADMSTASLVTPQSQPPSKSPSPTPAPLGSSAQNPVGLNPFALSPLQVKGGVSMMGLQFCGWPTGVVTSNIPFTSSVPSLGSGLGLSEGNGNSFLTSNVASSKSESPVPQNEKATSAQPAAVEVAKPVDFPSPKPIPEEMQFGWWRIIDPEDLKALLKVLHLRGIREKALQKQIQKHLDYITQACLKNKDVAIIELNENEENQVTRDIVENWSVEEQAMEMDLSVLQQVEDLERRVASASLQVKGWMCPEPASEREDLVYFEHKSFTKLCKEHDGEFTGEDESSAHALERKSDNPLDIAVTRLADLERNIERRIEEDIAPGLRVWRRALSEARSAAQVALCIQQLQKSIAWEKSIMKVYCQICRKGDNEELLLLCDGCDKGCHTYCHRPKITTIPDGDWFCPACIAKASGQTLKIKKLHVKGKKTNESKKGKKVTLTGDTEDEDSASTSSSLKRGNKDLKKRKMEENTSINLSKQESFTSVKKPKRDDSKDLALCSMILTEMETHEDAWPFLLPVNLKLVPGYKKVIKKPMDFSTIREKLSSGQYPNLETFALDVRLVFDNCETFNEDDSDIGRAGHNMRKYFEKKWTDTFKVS
#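 Inhibition is scored as reduced AlphaScreen emission. The BAZ2B/b-H3(5-23)K14Ac complex (50 nM each) in PBS pH 7.4, 0.01% Tween-20 meets compound (up to 110 uM) for 30 min at RT before bead addition.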
# G9a inh: G9a (human) methyltransferase inhibition; actives 8.8% (n = 350,000); Potency, µM (top dose mostly 102 µM), without a hit: at the highest dose activity, negative = inhibition, actives largely listed as inhibitors; G9a H3K9 monomethylation, AlphaScreen, 2 h; AID 504332; note: % is set by controls: 0 for no effect and ±100 for the full control effect; nearly all actives have a fitted effect of over 75% in size
#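 Quantitative HTS format: methyltransferase activity on a biotin-tagged H3K9 peptide is measured by AlphaScreen, using a rabbit anti-monomethyl-H3K9 antibody with streptavidin donor and anti-IgG acceptor beads. Final levels are 20 nM enzyme, 500 nM peptide, 20 uM SAM; 2 h RT.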
# PLK1 PBD inh: inhibitors of human PLK1 polo-box domain binding; actives 2.8% (n = 360,000); P53350; Potency, µM, for inactives: max response, negative = inhibition, actives largely listed as inhibitors; Plk1 PBD binding of FITC phosphopeptide, fluorescence polarization; note: series mostly up to about 57 µM; % is set by controls: 0 for no effect and ±100 for the full control effect; nearly all actives have a fitted effect of over 65% in size
# * marks the source's active call; other numbers are inactive results; i = inactive; ? = inconclusive; . = no result shown; [ ] = remark or other dose. Calls come from the whole dose curve; as a rule, active = well fitted curve in the direction sought with a large enough effect; inconclusive = small, poorly fitted or top-dose-only effect, or another doubt; inactive = no such curve, though single readings can be large; an effect the other way counts as inactive or inconclusive. Potency is the fitted concentration of half-maximal effect.
SMILES,JMJD2A Tudor,HP1b chromo inh,12-LOX inh,BAZ2B inh,G9a inh,PLK1 PBD inh
CCCCN(C(=O)c1ccco1)C1CCS(=O)(=O)C1 (configuration not stated),-14%,27%,1%,-5%,-10%,3%
C[C@H]1c2cccc(O)c2C(O)=C2C(=O)[C@]3(O)C(O)=C(C(N)=O)C(=O)C(N(C)C)[C@@H]3[C@@H](O)C21 (some centres not stated),.,.,.,.,3.2µM*,.
Cc1cccc(C(=O)NC(=S)NNC(=O)c2ccc(Cl)cc2)c1,-18%,-3%,28µM*,2%,40µM*,-4%
CCOC(=O)C1=C(C)N(C)C(=S)NC1c1ccccc1Cl (configuration not stated),-17%,11%,?,-8%,47%[12.7 µM],-3%
COC(=O)c1cc(Br)c(=O)n(CCN2CCCC2)c1,-20%,42%,0%,-2%[57.1 µM],50µM*,-4%
O=C(c1ccc2c3c(cccc13)CC2)C1CCCN(Cc2ccc(OCCO)cc2)C1 (configuration not stated),-54%,-15%,-25%,?,.,-4%
Cc1ccc(C(=O)Nc2cc(Cl)ccc2-n2cncn2)o1,-13%,30%,-29%,0%,8.9µM*,-5%
Cc1ccc(C(=O)N2NC(c3ccccc3F)C3C(=O)N(c4cccc(C)c4)C(=O)C32)cc1 (configuration not stated),-16%,39%,i,-30%,?,-13%
CCN(C(=O)CN1CCN(c2ccc(O)cc2)CC1)c1c(N)n(Cc2ccccc2)c(=O)[nH]c1=O,?,-12%,?,.,8.9µM*,27µM*
CCCN(CCC)Cc1c(C(=O)N/N=C/c2ccncc2)nnn1-c1nonc1N,-4%,41%,i,-13%,9%,-1%
O=C(O)c1cccc(N=NN2CCOCC2)c1,-7%,38%,-28%,-23%,16µM*,-5%
O=C(NCc1ccco1)c1ccc(-c2ccccc2Cl)o1,-16%,-5%,-17%,?,56µM*,-4%
O=C(COC(=O)COc1ccccc1)Nc1cccnc1Cl,-7%,27%,?,.,.,-3%
COc1ccc(-c2cc(-c3ccc(OC)c(OC)c3)n[nH]2)c(O)c1,-29%,8%,-21%,4%,?,-7%
Cc1ccc(-c2cc(C(=O)Nc3ccc(C#N)cc3)c3ccccc3n2)o1,.,.,13µM*,.,.,.
CCCCCCCCCCCCCCCCOCC(CO)OC (configuration not stated),.,.,-20%[12.5 µM],.,20%[59 µM],.
FC(F)(F)c1ccc(/C=N/Nc2ccc(Cl)cc2)cc1,.,.,7.1µM*,.,.,.
O=C(NS(=O)(=O)c1ccc(Cl)s1)c1ccccc1,-17%,11%,-1%,-15%,-14%,-14%
O=[N+]([O-])c1ccccc1NC1CCN(Cc2ccccc2)CC1,?,?,?,40µM*,.,0%
CCOC(=O)C1CCCN(C(=O)c2ccccc2OC(F)(F)F)CC1 (configuration not stated),.,.,5%,.,.,-5%
COc1ccccc1-n1ccnc1SCC(=O)NCc1ccco1,40µM*,-31%,39%,-39%,-38%,24µM*
Cc1ccc2nc(/C(C#N)=C\c3cc(O)ccc3[N+](=O)[O-])[nH]c2c1,-13%[11.4 µM],-19%,-22%,?,?,24µM*
CCc1ccc2c(c1)[C@]1(C(=O)N2)[C@@H]2C(=O)N(Cc3ccccc3)C(=O)[C@@H]2[C@@H]2CCCN21,-32%,6%,?,2%,71µM*,2%
CCOc1ccc(C(=O)Nc2ccc(N3CCN(C)CC3)cc2)cc1[N+](=O)[O-],-21%,-3%,?,?,?,2%
Cc1onc(-c2ccccc2)c1C(=O)Nc1nc(-c2ccc(F)c(F)c2)cs1,-18%[11.4 µM],27%,0%,-11%,-24%[12.7 µM],-13%
Cc1n(CC(=O)c2ccc(F)cc2)c2ccccc2[n+]1C,-6%,27%,9%,-8%,-24%,-12%
